Bioassay records (PubChem)
A selection: hits, their analogues and other compounds. The true share with any hit is near 10%.
GLA spleen mod – inhibits or activates alpha-galactosidase in human spleen homogenate | 240,000 tested, 0.008% active | Potency, µM (doses to about 80 µM), most hits filed as inhibitors | human spleen homogenate, 4MU-alpha-Gal fluorescence, 40 min | AID 2107 | P06280
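qHTS titration in buffer at pH 5.0. Alpha-galactosidase activity in spleen homogenate was measured via 4-methylumbelliferone release from 1 mM fluorogenic substrate after 40 min at 37C and a pH 10 stop. AC50 came from Hill fits of control-normalized data.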
PNC assembly inh – blocks assembly of the perinucleolar compartment; PC3M PTB-GFP, PNC prevalence imaging, 16 h; hits give low values; AID 2417; activity change (PNC), negative = inhibition, % at 10 µM; 140,000 tested, 3.1% active;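 active = readout at or below -70, meaning at least 70% loss of cells showing the perinucleolar compartment, a nuclear body marking cancer cells; inconclusive = readout between -30 and a set limit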
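Read-out is percentage of cells bearing a perinucleolar compartment, from automated 20x imaging of fixed, Hoechst-stained PC3M PTB-GFP cells. Cells were seeded 4 h, then exposed 16 h to compound (23 nl of library stock) in duplicate plates.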
ALDH1A1 inh – blocks purified human ALDH1A1 activity | Potency, µM (series often up to 75.3 µM), usual class: inhibitors | 220,000 tested, 7.3% active | P00352 | Purified ALDH1A1, NADH fluorescence, propionaldehyde substrate; active = well fitted inhibition curve with a large enough effect, not every such curve was filed as active; inconclusive = small, poorly fitted or top-dose-only effect, or another doubt; inactive = no such curve, though single readings can be large or run the other way
ALOX12 inhib – blocks human 12-lipoxygenase activity. P18054. purified 12-hLO, xylenol orange hydroperoxide absorbance. Potency, µM (series often up to 57.1 µM), most hits filed as inhibitors. 150,000 tested, 0.12% active. AID 1452; also: nearly all actives have a fitted effect of over 55% in size
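Xylenol orange chromogenic assay: hydroperoxide from 12hLO oxidises Fe(II), giving red-shifted Fe(III)-XO absorbance. Conditions: 150 nM enzyme, 40 uM arachidonic acid, 25 mM Hepes pH 7.0, 0.01% Triton X-100, 30 min, room temperature.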
HPGD inh – inhibitors of human 15-hydroxyprostaglandin dehydrogenase (HPGD). purified HPGD, NADH fluorescence kinetic, PGE2 substrate. P15428. 150,000 tested, 4.3% active. Potency, µM, hits mostly inhibitors. AID 894; active = well fitted inhibition curve with a large enough effect, not every such curve was filed as active; inconclusive = small, poorly fitted or top-dose-only effect, or another doubt; inactive = no such curve, though single readings can be large or run the other way
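NADH formation kinetics: reaction with 30 uM PGE2 and 1 mM NAD+ (final), 20 nM enzyme, Tris-HCl pH 8 with Tween 20, after 15 min compound preincubation at room temperature. Fluorescence change, last versus first of five reads.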
GLA inh pH 4.5 – alpha-galactosidase A (human) inhibition, pH 4.5; P06280; purified enzyme, 4-MU-alpha-Gal fluorescence, pH 4.5; activity change, negative = inhibition, % at 105 µM; 230,000 tested, under 10 active; AID 1467
Target sequence (P06280 whole entry, looked up): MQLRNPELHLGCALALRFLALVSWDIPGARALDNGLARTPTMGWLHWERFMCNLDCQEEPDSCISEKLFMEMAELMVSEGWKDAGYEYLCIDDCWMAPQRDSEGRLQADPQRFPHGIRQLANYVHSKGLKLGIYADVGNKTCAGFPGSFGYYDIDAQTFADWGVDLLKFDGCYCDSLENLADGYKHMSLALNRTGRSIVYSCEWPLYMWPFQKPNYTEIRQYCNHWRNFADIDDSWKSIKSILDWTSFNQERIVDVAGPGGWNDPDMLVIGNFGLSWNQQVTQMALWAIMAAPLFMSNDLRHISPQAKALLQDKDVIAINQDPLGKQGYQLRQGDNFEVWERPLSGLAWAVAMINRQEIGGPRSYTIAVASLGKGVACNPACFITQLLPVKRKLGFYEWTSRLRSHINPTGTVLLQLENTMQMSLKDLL
Of the large screens only hits and unclear results are named; the others gave an inactive call. Unless noted, calls follow the shape of the dose curve; as a rule, active = well fitted curve in the direction sought with a large enough effect; inconclusive = small, poorly fitted or top-dose-only effect, or another doubt; inactive = no such curve, though single readings can be large; an effect the other way counts as inactive or inconclusive.

CN1CCc2c(sc3c2C(=O)NC(c2ccco2)N3)C1 (centres undefined)	ALDH1A1 inh inconclusive, HPGD inh inconclusive
CC(C)CCSc1nc(N2CCOCC2)c2c(c1C#N)CC(C)(C)OC2	none (no result: HPGD inh)
Cc1cc(C)c2c(-n3cccc3)c(C(=O)NNS(=O)(=O)c3ccccc3)sc2n1	ALDH1A1 inh 4.5µM
CC(=O)Oc1ccc(N(C(C)=O)S(=O)(=O)c2cccs2)c2ccccc12	PNC assembly inh -82.1, ALDH1A1 inh 5.01µM
NNC(=O)c1cccc(COc2ccc3c(c2)CCC3)c1	HPGD inh 20µM
CC1=C(C(=O)Nc2ccccc2C(F)(F)F)C(c2sccc2C)NC(=S)N1 (centres undefined)	ALDH1A1 inh 4.5µM (no result: PNC assembly inh, ALOX12 inhib, HPGD inh)
COc1ccc(NC(=O)c2oc3ccc(S(=O)(=O)N4CCC5(CC4)OCCO5)cc3c2C)cc1	PNC assembly inh inconclusive, ALDH1A1 inh 22.4µM
Cc1nc(SCC(=O)Nc2nc3ccccc3s2)c(C#N)c(C)c1C	ALDH1A1 inh inconclusive, HPGD inh 28.2µM
O=C(COC(=O)CNC(=O)c1ccc(Cl)cc1)Nc1cccc(S(=O)(=O)N2CCCC2)c1	none (no result: PNC assembly inh, ALDH1A1 inh, ALOX12 inhib, HPGD inh)
O=C(c1ccccc1)c1ccc(N2CCOCC2)c(NC(=O)c2ccco2)c1	ALDH1A1 inh 32µM
CCOC(=O)N1CCC(N2C(=O)c3ccc(C(=O)NCc4ccc(F)cc4)cc3C2=O)CC1	none
CCSc1nnnn1-c1ccccc1	ALDH1A1 inh inconclusive
COc1cc2c(cc1OC)C1=C(C#N)CCC(=NC(=O)c3ccc(Cl)cc3)N1CC2	HPGD inh 14µM
CSc1cccc(NC(=O)Cn2cccc2)c1	ALDH1A1 inh 0.63µM, HPGD inh 14µM
Cc1ccc(C(=O)C(C)CN2CCCCC2)cc1 (centres undefined)	none (no result: PNC assembly inh)
CC1CC[C@]2(CO)CC[C@]3(C)C(=CCC4[C@@]5(C)CCC(O)C(C)(C)C5CC[C@@]43C)C2C1C (some centres undefined)	none (no result: PNC assembly inh)
COC(=O)N1CCC2(CCCN(c3ccccn3)C2)CC1	HPGD inh inconclusive (no result: PNC assembly inh, GLA inh pH 4.5)
COC1=C(OC)C(=O)c2ccccc2C1=O	ALDH1A1 inh 14µM, HPGD inh inconclusive (no result: PNC assembly inh)
CC(=O)C1=C(O)C(=O)N(c2ccc(C(=O)O)cc2)C1c1ccccc1 (centres undefined)	HPGD inh inconclusive
COc1ccc(Cc2[nH]n3c(=O)cc(C(C)C)nc3c2-c2ccccc2)cc1	none (no result: PNC assembly inh, ALOX12 inhib, HPGD inh)
COc1cc(S(=O)(=O)N2CCOCC2)cc(C(=O)c2nccn2C)c1OC	PNC assembly inh -88.0
COc1ccc(C(=O)NC(=S)Nc2ccccc2N2CCOCC2)cc1[N+](=O)[O-]	ALDH1A1 inh 7.08µM
C[N+]1(C)CCCC(OC(=O)C(O)(c2ccccc2)c2ccccc2)C1 (centres undefined)	none (no result: PNC assembly inh)
Cc1ccc(S(=O)(=O)NC(C(=O)Oc2ccc3c(C)c(Cl)c(=O)oc3c2)c2ccccc2)cc1 (centres undefined)	GLA spleen mod inconclusive, PNC assembly inh -110.8, ALDH1A1 inh inconclusive, HPGD inh inconclusive, GLA inh pH 4.5 inconclusive
Cc1ccc(NC(=O)c2ccccc2OCc2ccc([N+](=O)[O-])cc2)nc1	none (no result: PNC assembly inh, ALOX12 inhib, HPGD inh)
C=CCOC(=O)c1[nH]c2c(c1C)C(=O)CC(c1ccco1)C2 (centres undefined)	ALDH1A1 inh inconclusive
Cc1cccc(N2C(=O)CSC23CCCCC3)c1	none (no result: PNC assembly inh, ALOX12 inhib, HPGD inh)
O=C(Nc1ccccc1C(=O)N1CCCC1)c1ccccc1	PNC assembly inh -119
O=C(C1CCCN(S(=O)(=O)c2cccc3nonc23)C1)N1CCN(c2ccccc2Cl)CC1 (centres undefined)	ALDH1A1 inh inconclusive, HPGD inh 14µM
COc1ncc2nc(-c3ccc(F)cc3)c(=O)n(Cc3cccs3)c2n1	ALDH1A1 inh inconclusive (no result: PNC assembly inh, ALOX12 inhib, HPGD inh, GLA inh pH 4.5)
CCCOc1ccc(CSc2nc3ccccc3[nH]2)cc1	none
CCCCC#Cc1ccccc1CC(=O)Nc1ccccc1	PNC assembly inh -118.9
CCOC(=O)C(CC)Sc1nc2c(c(=O)[nH]c(=O)n2C)n1CCc1ccccc1 (centres undefined)	ALDH1A1 inh 11µM, HPGD inh 22µM
COc1cccc(NS(=O)(=O)c2ccc(S(=O)(=O)N3CCOCC3)cc2)c1	PNC assembly inh inconclusive
C#CCCCO/N=C1/C[C@@H](O)[C@@H](O)[C@@H]2[C@@H]3C(=O)N(c4cccc(Oc5ccccc5)c4)C(=O)[C@H]3CC[C@H]12	none (no result: PNC assembly inh, ALOX12 inhib, HPGD inh, GLA inh pH 4.5)
Clc1ccc(-c2nnc(NCc3ccccc3)c3ccccc23)cc1	ALDH1A1 inh 22.4µM, HPGD inh 5.62µM
